# Experimental data from PubChem BioAssay (NCATS).
# Inconclusive results are not listed. Entries that show only a call come without a potency. Calls of active or inactive are those of the source. Calls follow the shape of the dose curve; as a rule, active = well fitted inhibition curve with a large enough effect; inconclusive = small, poorly fitted or top-dose-only effect; inactive = flat fitted curve, though single readings scatter.
# Columns and labels:
# Test in all cases: qHTS profiling for inhibitors of Plasmodium falciparum proliferation (AID 504749); also: nearly all actives have a fitted effect of over 60% in size
# Settings in all cases: P. falciparum in erythrocytes, SYBR Green DNA, 72 h; series mostly up to 28.7 µM
# FAB9 = test system: FAB9
# Outline: (§1)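 Readout was DNA-dye fluorescence from lysed cultures, ex 485/em 535 nm. Parasitized red cells had grown 72 h with compound; data scaled between 0.29 uM artemisinin and DMSO wells and corrected using vehicle-only plates.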
# GB4 = test system: GB4
# Outline: as §1
# HB3 = test system: HB3
# Outline: as §1
# ICS = test system: ICS
# Outline: as §1
# JCK = test system: JCK
# Outline: as §1
# N140 = test system: N140
# Outline: as §1
# P93_24 = test system: P93_24
# Outline: as §1
# P94_40 = test system: P94_40
# Outline: as §1
# PAD = test system: PAD
# Outline: as §1
# PC15 = test system: PC15
# Outline: as §1
# Potency is read from the fitted curve at half-maximal effect.
Structure (SMILES),Potency (FAB9),Potency (GB4),Potency (HB3),Potency (ICS),Potency (JCK),Potency (N140),Potency (P93_24),Potency (P94_40),Potency (PAD),Potency (PC15)
CNC(=O)C[C@@H](N)C(=O)N[C@@H](C(=O)N[C@@H]1C(=O)N2[C@@H]1SC(C)(C)[C@@H]2C(=O)O)c1ccc(O)cc1,inactive,inactive,inactive,inactive,inactive,inactive,inactive,inactive,inactive,inactive
CC(C)CCC[C@@H](C)[C@H]1CC[C@H]2[C@@H]3CC=C4C[C@@H](O)CC[C@]4(C)[C@H]3CC[C@]12C,inactive,inactive,inactive,inactive,inactive,inactive,inactive,inactive,inactive,inactive
CCC(O)c1ccccc1 (stereo not given),inactive,inactive,inactive,inactive,inactive,inactive,inactive,inactive,inactive,inactive
O=C(CCCCCCCCCCCCC1CCCC1)Nc1ccc(S(=O)(=O)c2ccc(NC(=O)CCCCCCCCCCCCC3CCCC3)cc2)cc1,inactive,inactive,inactive,inactive,inactive,inactive,inactive,inactive,inactive,inactive
NCC[C@H](O)C(=O)N[C@@H]1C[C@H](N)[C@@H](O[C@H]2O[C@H](CN)CC[C@H]2N)[C@H](O)[C@H]1O[C@H]1O[C@H](CO)[C@@H](O)[C@H](N)[C@H]1O,inactive,inactive,inactive,inactive,inactive,inactive,inactive,inactive,inactive,inactive
COC(=O)CCC[N+](C)(C)C,inactive,inactive,inactive,inactive,inactive,inactive,inactive,inactive,inactive,inactive
ClC(Cl)Cl,inactive,inactive,inactive,inactive,inactive,inactive,inactive,inactive,inactive,inactive
CCc1ncnc2cc(OC)c(OC)cc12,inactive,inactive,inactive,inactive,inactive,inactive,inactive,inactive,inactive,inactive
Cc1ncc(C[n+]2csc(CCOP(=O)(O)OP(=O)(O)O)c2C)c(N)n1,inactive,inactive,inactive,inactive,inactive,inactive,inactive,inactive,inactive,inactive
CC(CNC(=O)c1cccnc1)NC(=O)c1cccnc1 (stereo not given),inactive,inactive,inactive,inactive,inactive,inactive,inactive,inactive,inactive,inactive
CCCCCCCCCC(=O)NO,inactive,inactive,inactive,inactive,inactive,inactive,inactive,inactive,inactive,inactive
O=C(O)/C=C/c1ccccc1,inactive,inactive,inactive,inactive,inactive,inactive,inactive,inactive,inactive,inactive
CC(/C=C/C=C(\C)C(=O)O[C@@H]1O[C@H](CO[C@@H]2O[C@H](CO)[C@@H](O)[C@H](O)[C@H]2O)[C@@H](O)[C@H](O)[C@H]1O)=C\C=C\C=C(C)\C=C\C=C(/C)C(=O)O[C@@H]1O[C@H](CO[C@@H]2O[C@H](CO)[C@@H](O)[C@H](O)[C@H]2O)[C@@H](O)[C@H](O)[C@H]1O,inactive,inactive,inactive,inactive,inactive,inactive,inactive,inactive,inactive,inactive
NCCN,inactive,inactive,inactive,inactive,inactive,inactive,inactive,inactive,inactive,inactive
CC(C)(C)c1ccc2c(S(=O)(=O)O)c(C(C)(C)C)ccc2c1,inactive,inactive,inactive,inactive,inactive,inactive,inactive,inactive,inactive,inactive
C[C@H](N)C(=O)N[C@@H](C)P(=O)(O)O,inactive,inactive,inactive,inactive,inactive,inactive,inactive,inactive,inactive,inactive
NC(=S)N=Nc1ccc(NN=C(N)N)cc1,11.2 µM (active),6.75 µM (active),5.62 µM (active),5.01 µM (active),8.91 µM (active),7.94 µM (active),5.01 µM (active),7.94 µM (active),11.2 µM (active),8.91 µM (active)
CO/N=C(\C(=O)N[C@@H]1C(=O)N2C(C(=O)[O-])=C(C[n+]3cccc4c3CCC4)CS[C@H]12)c1csc(N)n1,inactive,inactive,inactive,inactive,inactive,inactive,inactive,inactive,inactive,inactive
CCCCC[C@H](O)/C=C/[C@@H]1[C@H]2C/C(=C/CCCC(=O)O)O[C@H]2C[C@H]1O,inactive,inactive,inactive,inactive,inactive,inactive,inactive,inactive,inactive,inactive
Nc1nccs1,inactive,inactive,inactive,inactive,inactive,inactive,inactive,inactive,inactive,inactive
[O-][N+](=Nc1ccccc1)c1ccccc1,inactive,inactive,inactive,inactive,inactive,inactive,inactive,inactive,inactive,inactive
CCCCCCCCCCCCCCCCCC(=O)OC[C@@H](O)[C@H]1OC[C@H](O)[C@H]1O,inactive,inactive,inactive,inactive,inactive,inactive,inactive,inactive,inactive,inactive
CNC(=O)c1c(I)c(C(=O)NCC(=O)Nc2c(I)c(C(=O)O)c(I)c(C(=O)NCCO)c2I)c(I)c(N(C)C(C)=O)c1I,inactive,inactive,inactive,inactive,inactive,inactive,inactive,inactive,inactive,inactive
NCC[C@H](O)C(=O)N[C@@H]1C[C@H](N)[C@@H](O[C@H]2O[C@H](CN)[C@@H](O)[C@H](O)[C@H]2O)[C@H](O)[C@H]1O[C@H]1O[C@H](CO)[C@@H](O)[C@H](N)[C@H]1O,inactive,inactive,inactive,inactive,inactive,inactive,inactive,inactive,inactive,inactive
CC(=O)NCCCS(=O)(=O)O,inactive,inactive,inactive,inactive,inactive,inactive,inactive,inactive,inactive,inactive
FC(F)(F)C(F)(F)C(F)(F)C(F)(F)C(F)(F)C(F)(F)F,inactive,inactive,inactive,inactive,inactive,inactive,inactive,inactive,inactive,inactive
OCC1(CO)COC(C(Cl)(Cl)Cl)OC1,inactive,inactive,inactive,inactive,inactive,inactive,inactive,inactive,inactive,inactive
O=C(O)c1ccc(OCCn2ccnc2)cc1,inactive,inactive,inactive,inactive,inactive,inactive,inactive,inactive,inactive,inactive
CCCCCCCCCCCCCC(=O)OCC(COP(=O)([O-])OCC[N+](C)(C)C)OC(=O)CCCCCCCCCCCCC (stereo not given),inactive,inactive,inactive,inactive,inactive,inactive,inactive,inactive,inactive,inactive
